# From PubChem BioAssay (NCI)
# About 83,000 compounds went through this panel and 20% of them were active in at least one assay; those are over-represented in the sample as a whole.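 Testing used 96-well plates and a 48-hour single-concentration exposure. Example: -40 means 40% of the starting cells died.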 Unmarked numbers belong to inactive results. Calls of active or inactive are those of the source. The calls were made as follows: active = growth percent below 10; inactive = the rest.
# Tested on: MDA-MB-468 breast
# Assay: NCI-60 one-dose screen, 48 h (100 = growth as untreated, 0 = no growth, -100 = all killed)
# Details: 10 µM unless noted
row,SMILES,growth
1,CC1=N/C(=C\c2cccc(Br)c2)C(=O)O1,107%
2,CC(=C(c1ccc(OCCN2CCCCC2)cc1)c1ccc(OCCN2CCCCC2)cc1)c1ccc(Cl)cc1,-79.6% (active)
3,O=[N+]([O-])c1cc(S(=O)(=O)c2ccc(F)c([N+](=O)[O-])c2)ccc1F,88.4%
4,ON1CCCC1,108%
5,Cc1cc(=O)n(C(=O)Nc2ccccc2Cl)c2cc(O)ccc12,104%
6,O=C1Nc2ccc(F)cc2/C1=C\C(=O)c1ccc(NS(=O)(=O)c2ccccc2)cc1,90.3%
7,Cc1ccc(OCCOCCOCCOCCOc2ccc(C)n(O)c2=S)c(=S)n1O,-13.8% (active)
8,CCN(CC)c1ccc2nc3ccc(N=Nc4ccc(O)cc4)cc3[n+](-c3ccccc3)c2c1,-60.7% (active)
9,COc1ncc(-c2ccc3nccc(C#CCCCCC(=O)NO)c3c2)cc1NS(=O)(=O)c1ccc(F)cc1F,-37.1% (active)
10,COC(=O)CNc1nc(N(C)O)nc(N(C)O)n1,30.6%
11,COc1cc(C(=O)Nc2cc3c(cc2Oc2cc(C)cc(C)c2)C(=O)N(C)[C@@H](CC(=O)N(C)O)C(=O)N3)c(Br)c(OC)c1OC,-41.6% (active)
12,O=C(Nc1ccc(F)c(F)c1)c1cc(-c2ccc(F)cc2F)ccc1O,-8.51% (active)
13,COc1ccc(-c2nc3c(c(-c4ccccc4)nn3-c3ccccc3)c(-c3ccc(N4CCN(C)CC4)cc3)c2C#N)cc1,79.2%
14,COc1cc(Nc2ncc(F)c(Nc3ccc4c(n3)N(COP(=O)(O)O)C(=O)C(C)(C)O4)n2)cc(OC)c1OC,6.8% (active)
15,Cc1nc([N+](=O)[O-])c(Sc2nncc(-c3ccccc3)n2)n1C,29.5%
16,CCCc1nn2c(CCC(=O)c3nc4ccc([N+](=O)[O-])cc4[nH]3)nnc2s1,114%
17,Cc1sc2c(c1C)c(=O)nc1c(-c3nc(-c4ccc(F)cc4)no3)n[nH]n12,110%
18,O=C(NCCn1ccnc1)c1ccc(-c2nc3ccc4[nH]ncc4c3c3c2CCCC3)cc1,10.1%
19,COc1cc(-c2nc(SC(C)C)n(C(C)C)c(=O)c2C#N)ccc1OCc1ccccc1,66.8%
20,COc1ccc(-c2nc3sc4c(c3c(=O)[nH]2)CCCCCC4)cc1,98.5%
21,COc1cc2c(cc1OC)-c1ccc3cc4c(cc3c1N(CCCN(C)C)C2)OCO4,22.3%
22,O=C(NCCN1CCOCC1)OCc1nc2nc(Cl)nc(N3CCOCC3)c2[nH]1,10.1%
23,O=C1c2cccnc2C(=O)c2c1c(C(=O)OCCN1CCCCC1)c1ccccn21,-16.6% (active)
24,CC(C)c1ncc(CO)n1Cc1c(Cl)cccc1Cl,97.5%
25,COc1cccc(/C=C/C(=O)c2cc3c(N)c(C(=O)Nc4cccc(Cl)c4C)sc3nc2C)c1,-7.04% (active)
